Our source for the growth values is PubChem BioAssay (NCI).

What all share (assay): NCI-60 one-dose screen, 48 h (100 = growth as untreated, 0 = no growth, -100 = all killed)
Holding throughout (settings): 10 µM unless noted

The test system of assay [1] is HCT-15 colon.
Assay [2] relates to HT29 colon.
Assay [3] has as its system SNB-75 CNS.
Assay [4] relates to SNB-19 CNS.
For assay [5], the system named is U251 CNS.
For assay [6], the system named is PC-3 prostate.
The subject of assay [7] is SK-MEL-5 melanoma.
For assay [8], the system named is UACC-62 melanoma.
In assay [9] the test system is LOX IMVI melanoma.
For assay [10], the system named is SK-MEL-28 melanoma.

The panel holds about 83,000 compounds, 20% with a hit somewhere; the sample as a whole holds those more often.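 48-hour exposure, single concentration, 96-well plates; percent growth endpoint where 0 means no net growth. Active: below 10.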 Unmarked numbers belong to inactive results. Calls of active or inactive are those of the source.

As for `Cc1cc(N2CCOCC2)nc(N(CCCNc2ccnc3cc(Cl)ccc23)Cc2ccc3c(c2)OCO3)n1`, the growth is -31.6% (active) in assay [1]; -61% (active) in assay [2]; -43.3% (active) in assay [3]; 40.6% in assay [4]; -47.6% (active) in assay [5]; 15.9% in assay [6]. The growth in [7] was -37.2% (active); in assay [8] it was -18.4% (active); in assay [9], -90.8% (active); in assay [10] it was -42.6% (active).

`CN(C)c1ccc(Cc2cc(-c3ccccc3)nn(C/C(=N/O)c3ccccc3)c2=O)cc1`: the growth in assay [1] is 50.1%; in assay [2] it was 32.9%; in assay [3], 72.9%; in assay [4], 64.4%; in [5], 44.3%; in [6], 30.9%. In addition, the growth in [7] was 55.8%; in assay [8], 39.3%; in assay [9] it was 53%; in assay [10], 72%.

Turning to `CN(C)C(=O)OCc1ccc2c(Cl)cc(Cl)c(O)c2n1`, the growth is 22.8% in assay [1]; 94% in assay [2]; 48% in assay [3]; 29.7% in assay [4]; 18.5% in assay [5]; 46.4% in assay [6]. Moreover, the growth in assay [7] was 27.4%; in assay [8], -4.4% (active); in assay [9], 15.9%; in assay [10], 42.2%.

Take `Cc1ccc(-c2nn(CC(=O)N3CCOCC3)c(N)c2C#N)cc1`: the growth in assay [1] was 105%; in assay [2] it was 112%; in [3], 89.4%; in assay [4] it was 97.4%; in assay [5], 99.4%; in assay [6], 100%. Besides, the growth in [7] was 102%; in [8], 93.1%; in [9], 100%; in assay [10], 102%.

As for `COc1cc(C(=O)/C=C/c2c(-c3cccs3)nc3sc(C)cn23)cc(OC)c1OC`, the growth was 10.4% in assay [1]; 3.69% (active) in assay [2]; -15.6% (active) in [3]; 15.5% in [4]; 5.96% (active) in assay [5]; 8.02% (active) in assay [6]. The growth in assay [7] was -56.5% (active); in assay [8], -38.7% (active); in [9], 9.35% (active); in assay [10] it was 21.7%.

As for `COc1cccc(/C=C/C(=O)/C=C(/C=C/c2cccc(OC)c2OC)OB(F)F)c1OC`, the growth in assay [1] was 29.4%; in assay [2], 49.2%; in assay [3] it was 65.8%; in assay [4], 77.7%; in [5] it was 36.4%; in assay [6] it was 57.9%. Moreover, the growth in assay [7] was 93.4%; in assay [8], 42.4%; in assay [9] it was 18.2%; in assay [10] it was 50.7%.

On to `Cn1ccnc1C(=O)/C=C/c1ccc(CC(=O)Nc2cc(F)c(F)c(F)c2)cc1`, for which the growth was 9.67% (active) in assay [1]; 10.7% in assay [2]; -3.33% (active) in assay [3]; 20.3% in assay [4]; 8.83% (active) in [5]; 26.1% in assay [6]. The growth in assay [7] was 62.5%; in [8], 43.9%; in assay [9], -3.99% (active); in assay [10] it was 93.5%.

Take `CNC1=C([N+](=O)[O-])C(c2ccc(OC)cc2)C(C#N)=C(c2ccc[nH]2)O1` (stereo not given): the growth was 106% in [1]; 107% in assay [2]; 88.6% in assay [3]; 97% in [4]; 101% in assay [5]; 97.1% in assay [6]. For the same molecule, the growth in [7] was 98.2%; in assay [8], 91.8%; in assay [9] it was 99%; in [10] it was 108%.

Regarding `COc1cc(OCc2cccc(-c3ccc4c(c3)OCCO4)c2C)cc(OC)c1C=O`, the growth in assay [1] is 60.1%; in assay [2], 67.6%; in assay [3], 81.2%; in assay [4], 72.7%; in assay [5], 85.6%; in assay [6] it was 65.5%. Moreover, the growth in [7] is -9.95% (active); in assay [8], 38%; in assay [9], 58.7%; in assay [10], 67.1%.

On to `O=C(/C=C/c1cccc([N+](=O)[O-])c1)c1ccc(Nc2nc(Nc3ccc(F)cc3)nc(Nc3ccc(Cl)cc3)n2)cc1`, for which the growth in [1] was 83.9%; in assay [2], 88%; in assay [3] it was 106%; in assay [4], 100%; in assay [5] it was 81.1%; in [6], 88.5%. Besides, the growth in assay [7] is 87.6%; in assay [8], 93.9%; in assay [9], 84.2%; in assay [10] it was 97.1%.

As for `COc1ccc(/C(C)=C(\c2ccc(Cl)cc2)c2ccc(OCCCN(C)C)cc2)cc1`, the growth in [1] is 20.4%; in assay [2] it was 1.29% (active); in [3], 97.2%; in [4] it was 73.8%; in assay [5] it was 41%; in [6] it was 68.2%. Further, the growth in assay [7] is 37.8%; in [8], 83.9%; in assay [9], 22.1%; in assay [10], 75.1%.

Turning to `COc1ccc(C2=NN3C(C2)c2cc(Br)ccc2OC3c2ccncc2)cc1` (stereo not given), the growth in assay [1] was 73.1%; in assay [2], 109%; in assay [3], 78.8%; in assay [4] it was 81.4%; in assay [5] it was 75.3%; in [6], 63.2%. The growth in [7] was 93.2%; in assay [8], 71.5%; in assay [9] it was 62%; in [10], 105%.

Consider `Cc1cc(=O)oc2cc(Oc3nc(-c4ccccc4)cn4c(-c5ccccc5)cnc34)ccc12`, for which the growth in [1] is 68.6%; in [2], 53.2%; in [3] it was -1.39% (active); in assay [4], 64.4%; in assay [5], 67.3%; in assay [6], 39.2%. Besides, the growth in assay [7] was 38.3%; in assay [8], 81.4%; in assay [9], 56.4%; in assay [10], 67.6%.

As for `CCCCCCCC/C=C\CCCCCCCCOc1ccc(CC(=O)NCC[N+]2(C)CCCC2)cc1`, the growth is 84.8% in assay [1]; 18.4% in assay [2]; 43.4% in assay [3]; 38% in assay [4]; 15.1% in assay [5]; 9.45% (active) in assay [6]. In addition, the growth is 79.5% in assay [7], 50.3% in [8], 72.8% in [9] and 95.9% in [10].

As for `CCCNNC(=O)c1ccc(CNC(=O)/C=C/c2ccccc2)cc1`, the growth in assay [1] is 50.4% [2.5 µM]; in assay [2], 10.8% [2.5 µM]; in assay [3], 71.7% [2.5 µM]; in assay [4], 54.5% [2.5 µM]; in assay [5], 37.7% [2.5 µM]; in [6], 43% [2.5 µM]. The growth is 28.8% [2.5 µM] in assay [7], 7.16% [2.5 µM] (active) in assay [8], 21.6% [2.5 µM] in [9] and 36% [2.5 µM] in [10].
